aSyn rescue: rescues yeast growth from alpha-synuclein toxicity; Yeast expressing alpha-synuclein, growth rescue, BacTiter-Glo, 24 h; Potency, µM (highest dose often 46.1 µM), most hits filed as activators; 0.14% of 370,000 active; note: nearly all actives have a fitted effect of over 65% in size
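Galactose-induced alpha-syn yeast (OD600=0.02, raffinose-pregrown) + pinned cpd, 24 hr, 30 deg C; growth by BacTiter-Glo luminescence. Growth restoration scores as activation.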
Abeta rescue: A-beta toxicity reversal in yeast; yeast expressing A-beta42, growth rescue, OD600, 48 h; response scale: 0% DMSO, 100% iron-clioquinol control; Potency, µM (highest dose often 46.1 µM), usual class: activators; 0.063% of 410,000 active; note: nearly all actives have a fitted effect of over 55% in size
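Growth rescue measured by 600 nm absorbance after 48 h yeast culture at 30 C with compound. Values normalized between DMSO and an equimolar ferric chloride plus clioquinol control.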
FUS yeast rescue: rescues growth of FUS-expressing yeast | S. cerevisiae FUS-expressing, growth rescue, OD600, 24 h | Potency, µM (doses to about 76.6 µM), most hits filed as activators | 0.24% of 390,000 active; note: nearly all actives have a fitted effect of over 55% in size
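Yeast expressing FUS under galactose induction, OD 0.005 in 2% galactose medium; compounds in a dilution series, 24 h at 30C. Growth rescue by absorbance at 600 nm; CP55940 positive control, DMSO negative.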
TDP-43 yeast inh: rescues yeast growth from TDP-43 toxicity. Potency, µM (highest dose often 46.1 µM), actives largely listed as activators. TDP-43 expressing yeast growth rescue, BacTiter-Glo, 24 h. 1.8% of 410,000 active; note: nearly all actives have a fitted effect of over 50% in size
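Growth rescue of TDP-43-toxic yeast measured as ATP luminescence (BacTiter-Glo). Cells grown to mid-log in raffinose, induced in galactose at OD600=0.02, exposed to compound 24 hr at 30 deg C.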
Each line names hits and unclear results; the compound was inactive in the other large screens. A selection: hits, their analogues and other compounds. The true share with any hit is near 2.1%. Calls come from the whole dose curve; as a rule, active = well fitted curve in the direction sought with a large enough effect; inconclusive = small, poorly fitted or top-dose-only effect, or another doubt; inactive = no such curve, though single readings can be large; an effect the other way counts as inactive or inconclusive.

CNC(=O)c1ccccc1Nc1ccc(SC(F)F)cc1	TDP-43 yeast inh 22.4µM
COCc1cc(C)nc2sc(C(=O)OC)c(N)c12	TDP-43 yeast inh 12.6µM
Cc1ccc(CNC(=O)COC(=O)c2nc(-c3ccccc3)oc2C)cc1	TDP-43 yeast inh 35µM
Cc1cccc(-n2c(=O)c3ccccc3n(Cc3ccccc3)c2=O)c1	TDP-43 yeast inh 22.4µM (no result: aSyn rescue)
Cc1ccc(NC(=O)CCC(=O)N2Cc3ccccc3Oc3ncccc32)cc1Cl	none (no result: aSyn rescue)
O=C(c1ccc(F)cc1)C(CN1CCOCC1)c1ccccc1 (stereo not drawn)	TDP-43 yeast inh 18µM (no result: FUS yeast rescue)
CCCCNc1c(-c2ccc(SC3CCCCC3)cc2)nc2cnccn12	FUS yeast rescue inconclusive, TDP-43 yeast inh 22.4µM
COc1cccc(-c2cc3nc(-c4ccccc4)cc(N4CCN(C(=O)c5ccoc5)CC4)n3n2)c1	FUS yeast rescue inconclusive, TDP-43 yeast inh 15.8µM
CCN(CC)S(=O)(=O)c1ccc2c(c1)N(CC(=O)N1CCN(c3ccccc3F)CC1)C(=O)CO2	none
Cn1ncc2c(NCc3cccc(Cl)c3)ncnc21	TDP-43 yeast inh 14µM (no result: aSyn rescue)
COc1ccc(C)cc1NC(=O)c1nn(-c2ccccc2)cc1OC	TDP-43 yeast inh 16µM
O=C(Cn1cc2c(n1)CCCC2)Nc1cc(C(F)(F)F)ccc1Cl	none (no result: aSyn rescue)
CC(=O)N1CCc2c(sc3c2c(=O)n(CCc2ccccc2)c(=O)n3Cc2ccccc2C)C1	FUS yeast rescue inconclusive, TDP-43 yeast inh 35µM (no result: aSyn rescue)
Cc1cc(C)cc(NC(=O)CSc2nnc(-c3cc4occc4n3C)n2-c2ccccc2C)c1	FUS yeast rescue inconclusive (no result: aSyn rescue)
CCn1c(=O)cc(OCC(=O)Nc2cc(OC)c(OC)c(OC)c2)c2ccccc21	none (no result: aSyn rescue)
O=C(CSc1nc(=O)n2cc(Cl)ccc2n1)Nc1cccc2ccccc12	TDP-43 yeast inh 7.1µM
CCOC(=O)[C@]12CCCC=C1N(CCCOC)C(=O)[C@@H]2CC(=O)NCC12CC3CC(CC(C3)C1)C2	none (no result: aSyn rescue, Abeta rescue, TDP-43 yeast inh)
O=C(Cc1ccc(OCC2CCCCC2)cc1)NO	aSyn rescue 22µM (no result: Abeta rescue, FUS yeast rescue, TDP-43 yeast inh)
COc1ccc(-c2cn[nH]c2-c2ccc(OCc3ccccc3)cc2O)cc1	none
Cc1cccc(C(=O)Nc2cccc(OCc3cc(=O)n4ccccc4n3)c2)c1	none (no result: aSyn rescue)
COc1ccc(NC(=O)c2cc(-c3cc(F)ccc3OCC3CCCO3)n[nH]2)c(C)c1 (stereo not drawn)	FUS yeast rescue inconclusive, TDP-43 yeast inh 12.6µM
CCOc1ccc(NC(=O)CN2CCCN(c3ccc(OC)cc3)CC2)cc1	none (no result: aSyn rescue, Abeta rescue, TDP-43 yeast inh)
COc1ccc(-c2nc(CSCC(=O)N3CCN(c4ccccc4)CC3)c(C)o2)cc1	none (no result: aSyn rescue)
Cc1ccc2nc(N3CCN(c4cccc(C)c4C)CC3)c3nncn3c2c1	none (no result: aSyn rescue)
CCOC(=O)c1c(S(=O)(=O)N2CCCC(C(=O)NCc3ccc(Cl)cc3)C2)c(C)n(C)c1C (stereo not drawn)	none (no result: aSyn rescue)
CCc1cc(C(=O)Cc2ccc(F)cc2)c(O)cc1O	TDP-43 yeast inh 13µM
CC1(c2nnnn2Cc2ccccc2)CN(S(C)(=O)=O)CC(=O)N1Cc1cccs1 (stereo not drawn)	none (no result: aSyn rescue, Abeta rescue, TDP-43 yeast inh)
C/C(=N\Nc1ccc([N+](=O)[O-])cc1)c1cccc(N)c1	TDP-43 yeast inh 14µM
O=C(Nc1cccc2c1[nH]c(=O)c1ccccc12)C(F)(F)F	none
CN(C)S(=O)(=O)Oc1ccsc1C(=O)Nc1ccc(Br)cc1	Abeta rescue inconclusive, TDP-43 yeast inh 13µM
CC1=NNC(=O)/C1=C\c1cn(-c2ccccc2)nc1-c1ccc(F)cc1	FUS yeast rescue inconclusive, TDP-43 yeast inh 11µM
Nc1cccc2nsnc12	none
O=C(CCNS(=O)(=O)c1ccc2c(c1)CCN2C(=O)C1CC1)N1CCN(c2ccc(F)cc2)CC1	none
CCOc1ccc(CCNC(=O)C2CCN(c3ncnc4c3nc3n4CCCCC3)CC2)cc1	none (no result: aSyn rescue)
Clc1cccc(N2CCN(c3c4c(nc5nncn35)CCC4)CC2)c1	TDP-43 yeast inh 18µM (no result: aSyn rescue)
CCc1ccccc1NC(=O)NC(CC)Cn1nnc2ccccc2c1=O (stereo not drawn)	none (no result: aSyn rescue)
Cc1oc2c(c1C(=O)NCc1ccccc1)CCCC2	none
CCOC(=O)c1sc(=S)n(-c2ccc(Cl)cc2)c1C	TDP-43 yeast inh 25.1µM
CC(NS(=O)(=O)OCC(Cl)(Cl)Cl)c1ccc(C(C)(C)C)cc1 (stereo not drawn)	none
Fc1ccc(-c2nc3ccc(Br)cn3c2Cc2ccccc2)cc1	TDP-43 yeast inh 35.5µM
